In PubChem BioAssay AID687001 (Broad Institute, 2013) one finds outcome data, which are given here for 38 molecules.

SMILES strings stand for the structures. Measured potencies and affinities stand elsewhere. Active and inactive are the calls of the source.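 The calls were made as follows: active = signal-lowering compounds whose fitted half-maximal concentration is at or below twice the top tested dose in every run; inconclusive = runs disagree, flat 30 to 70% inhibition, or poor curve fit; inactive = the rest.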

This test has as its target Protein S100-A4 (Homo sapiens) (UniProt P26447). Description: human S100A4 peptide interaction inhibition curves – biochemical, fluorescence polarization, cherry-picked hits, dose response (AID 687001). A general note: Polarisation of emitted light reports the rotation of a fluorescent probe.

Chain of Protein S100-A4 (Homo sapiens) (P26447 whole entry, looked up): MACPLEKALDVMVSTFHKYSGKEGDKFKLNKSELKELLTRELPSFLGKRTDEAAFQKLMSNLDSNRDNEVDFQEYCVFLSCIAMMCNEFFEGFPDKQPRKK

Regarding `CCN(CC)C(=O)Oc1ccc2c(c1)O/C(=C\c1ccco1)C2=O`, the molecule was called inactive. Regarding `CCN1CCN(c2ccc(N3CCN(S(=O)(=O)c4ccc(C)c([N+](=O)[O-])c4)CC3)nn2)CC1`, the call was inactive. Under `CC(C(=O)NC1CCCCC1)N1C(=O)c2cccc3cccc1c23` (stereo not drawn) stands “inactive”; under `COc1ccc(CN(C)C[C@@H]2Oc3ccc(NS(=O)(=O)c4ccccc4)cc3CC(=O)N([C@H](C)CO)C[C@H]2C)cc1`, “inactive”. Under `CC(C)(C)OC(=O)C[C@H]1C/C=C\C[C@H](CC(=O)N[C@H](CO)Cc2ccccc2)C(=O)N[C@H](Cc2ccccc2)COC1=O` stands “inactive”.

For the molecule `CCNC(=O)[C@H]1N[C@H]2c3ccc(-c4cccc(C(=O)N(C)C)c4)c(=O)n3C[C@H]2[C@@H]1CO`, the molecule was called inactive. The entry for `O=C(c1cnccn1)N1CC(=O)N2[C@H](CO)[C@@H](c3ccc(-c4ccc(F)cc4)cc3)[C@H]2C1` is “inactive”; for `COc1ccc(CN(C)C[C@@H]2OCCCC[C@H](C)Oc3ccc(NS(=O)(=O)c4cn(C)cn4)cc3C(=O)N([C@@H](C)CO)C[C@H]2C)cc1` it is “inactive”; for `C[C@@H]1CN([C@@H](C)CO)C(=O)c2cc(/C=C/c3ccccc3)cnc2O[C@H]1CN(C)S(=O)(=O)c1cccs1` it is “inactive”. Under `O=C(C[C@H]1CC[C@H](NS(=O)(=O)c2cccc(F)c2)[C@@H](CO)O1)NCc1ccc2c(c1)OCO2` stands “inactive”; under `O=C(CSc1n[nH]c(-c2ccc(Br)cc2)n1)NC1CCCC1`, “inactive”; under `CSc1ccccc1OCc1cc(C(=O)NCCN2CCCc3ccccc32)no1`, “inactive”. The entry for `C[C@@H]1CN([C@@H](C)CO)S(=O)(=O)c2ccc(-c3ccccc3)cc2O[C@H]1CN(C)Cc1cccc(F)c1` is “inactive”. For `C[C@H]1CN([C@@H](C)CO)C(=O)c2cc(C#CC3CCCCC3)cnc2O[C@H]1CN(C)Cc1cncnc1`, the molecule was classed as inactive.

For the molecule `CCCCN(CC(=O)NC1CCCC1)C(=O)C(=O)Nc1ccc2c(c1)OCCO2`, the molecule was classed as inactive. Under `Cn1c(CC(=O)NNC(=O)c2ccc(F)cc2F)nc2ccccc21` stands “inactive”; under `C[C@@H]1CN([C@H](C)CO)C(=O)c2cccc(NC(=O)CCCCCC(=O)Nc3ccccc3N)c2O[C@H]1CN(C)S(=O)(=O)c1cccs1`, “inactive”. Regarding `CN(C)C(=O)c1cccc(-c2ccc3c(c2)[C@H]2[C@H](CCN2C(=O)C2CC2)[C@@H](CO)N3)c1`, the outcome was inactive. The entry for `O=C(Nc1ccc(S(=O)(=O)N2CCCCC2)cc1)C1CC(=O)N(Cc2ccccc2)C1` (stereo not drawn) is “inactive”; for `CC1CCN(C(=O)CSc2n[nH]c(-c3cccs3)n2)CC1` it is “inactive”; for `CCOC(=O)[C@]12CCC=C1N(Cc1cccc3ccccc13)C(=O)[C@H](CC(=O)N1CCOCC1)C2` it is “inactive”. Under `Cn1cnc(CCNC(=O)C[C@@H]2CC[C@H]3[C@@H](COC[C@@H](O)CN3C(=O)C3CC3)O2)c1` stands “inactive”.

As to `NC(=O)c1nsc(C(=O)N(c2ccccc2F)C(C(=O)NCc2ccccc2)c2ccc(O)cc2)c1N` (stereo not drawn), the outcome was inactive. Turning to `CN1c2ccc(-c3ccccc3)cc2[C@@H]2[C@@H](CCN2C(=O)c2ccccc2)[C@H]1CO`, the molecule was called inactive. The entry for `CCOC(=O)C1(C)CCN1C(=O)c1csnn1` (stereo not drawn) is “inactive”. The entry for `O=C(NCCS(=O)(=O)NCCc1ccccc1)c1ccccc1` is “inactive”; for `CO[C@@H]1CN(C)C(=O)c2ccc(NC(=O)c3ccc(F)cc3)cc2OC[C@H](C)N(C(=O)CC2CC2)C[C@H]1C` it is “inactive”.

As for `COc1cc(Cl)ccc1OCc1cc(C(=O)N2CCCCCCC2)no1`, the call was inactive.

In the case of `CCc1ccc(CNC(=O)C2CCN(S(=O)(=O)N3CCC(C)CC3)CC2)cc1`, the molecule was called inactive. As for `C/C=C/c1ccc([C@H]2[C@@H](CO)N(C(=O)Nc3ccccc3F)[C@H]2C#N)cc1`, the molecule was classed as inactive. With `O=C(Nc1ccc2c(c1)OCO2)N[C@@H]1CC[C@@H](CCNC(=O)C2CCCC2)O[C@H]1CO`, the result was inactive. Under `CN1C(C(=O)Nc2ccc(OC(F)(F)F)cc2)=CC(c2ccco2)=NS1(=O)=O` stands “inactive”; under `CCNC(=O)C[C@@H]1CC[C@@H](NS(=O)(=O)c2ccc(F)cc2)[C@H](CO)O1`, “inactive”; under `O=C(C[C@@H]1CC[C@@H]2[C@H](COC[C@@H](O)CN2C(=O)c2ccc3c(c2)OCO3)O1)NCCN1CCCC1`, “inactive”. The entry for `C[C@@H]1CN([C@H](C)CO)C(=O)CCCn2cc(nn2)CO[C@H]1CN(C)S(=O)(=O)c1ccc(Oc2ccccc2)nc1` is “inactive”; for `CCOc1ccc(N(CC(=O)NCCOc2ccccc2OC)S(=O)(=O)c2ccccc2)cc1` it is “inactive”; for `CC(C)n1nccc1N(Cc1ccc(C#N)cc1)S(=O)(=O)c1ccccc1` it is “inactive”. Under `Cn1c(=O)c2sccc2n2c(CCCC(=O)N3CCN(c4ccccn4)CC3)nnc12` stands “inactive”.
